28 compounds from PubChem BioAssay AID488864 (Broad Institute, 2010) can be followed below.

Potency and affinity values are given separately. Calls of active or inactive are those of the source.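 The calls were made as follows: active = ATP signal reduced by compound, with fitted active dose under ten times the top valid tested dose; inactive = the rest, compounds that increase ATP levels included.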

The nature of the assay: INS-1E beta-cell viability without cytokines, dose response, cytotoxicity control for beta-cell cytokine protection project, CellTiter-Glo luminescence, dry powder (AID 488864). The settings on record: INS-1E rat beta cells, 48 h, no cytokines; series mostly up to 26 µM. On the technique in general: ATP-based viability assays read luminescence as a measure of living cells.
Turning to `COc1ccc(S(=O)(=O)N(C)C[C@@H]2Oc3c(NC(=O)c4cc(C)nn4C)cccc3C(=O)N([C@@H](C)CO)C[C@H]2C)cc1`, the call was inactive.

For the compound `COc1ccc(S(=O)(=O)N(C)C[C@@H]2Oc3c(NC(=O)Nc4ccc5c(c4)OCO5)cccc3C(=O)N([C@@H](C)CO)C[C@H]2C)cc1`, the call was inactive.

For `Cc1noc(C)c1NC(=O)N(C)C[C@@H]1Oc2c(NC(=O)Nc3cccc4ccccc34)cccc2C(=O)N([C@@H](C)CO)C[C@H]1C`, the compound was classed as inactive.

On to `Cc1ccc(S(=O)(=O)N(C)C[C@@H]2Oc3c(NC(=O)Nc4ccc(F)cc4)cccc3C(=O)N([C@@H](C)CO)C[C@H]2C)cc1`, for which the call was inactive.

On to `C[C@@H]1CN([C@@H](C)CO)C(=O)c2cccc(NC(=O)Nc3cccc4ccccc34)c2O[C@H]1CN(C)C(=O)Nc1ccccc1`, for which the result was inactive.

Take `COc1ccc(S(=O)(=O)N(C)C[C@@H]2Oc3c(NC(=O)NC(C)C)cccc3C(=O)N([C@@H](C)CO)C[C@H]2C)cc1`: the outcome was inactive.

Take `C[C@@H]1CN([C@H](C)CO)C(=O)c2cccc(NC(=O)Nc3ccccc3)c2O[C@H]1CN(C)S(=O)(=O)c1ccc(F)cc1`: the result was inactive.

Consider `COc1ccc(S(=O)(=O)N(C)C[C@H]2Oc3c(NC(=O)Nc4cccc5ccccc45)cccc3C(=O)N([C@H](C)CO)C[C@@H]2C)cc1`, for which the result was inactive.

With `C[C@@H]1CN([C@H](C)CO)C(=O)c2cccc(NC(=O)Nc3cccc4ccccc34)c2O[C@H]1CN(C)S(=O)(=O)c1ccc(Cl)cc1`, the compound was classed as inactive.

Take `COc1ccc(S(=O)(=O)N(C)C[C@@H]2Oc3c(NS(=O)(=O)c4ccccc4)cccc3C(=O)N([C@@H](C)CO)C[C@H]2C)cc1`: the compound was classed as inactive.

Turning to `C[C@@H]1CN([C@@H](C)CO)C(=O)c2cccc(NC(=O)Nc3cccc4ccccc34)c2O[C@H]1CN(C)S(=O)(=O)c1ccc2ncsc2c1`, the outcome was inactive.

As for `C[C@@H]1CN([C@@H](C)CO)C(=O)c2cccc(NC(=O)Nc3cccc4ccccc34)c2O[C@H]1CN(C)S(C)(=O)=O`, the outcome was inactive.

For the compound `COc1ccc(S(=O)(=O)N(C)C[C@@H]2Oc3c(NC(=O)Nc4cccc5ccccc45)cccc3C(=O)N([C@@H](C)CO)C[C@@H]2C)cc1`, the outcome was inactive.

With `COc1ccc(S(=O)(=O)N(C)C[C@@H]2Oc3c(NC(=O)c4cnccn4)cccc3C(=O)N([C@@H](C)CO)C[C@H]2C)cc1`, the call was inactive.

With `COc1ccc(S(=O)(=O)N(C)C[C@@H]2Oc3c(NC(=O)NC4CCCCC4)cccc3C(=O)N([C@@H](C)CO)C[C@H]2C)cc1`, the result was inactive.

Consider `COc1ccc(S(=O)(=O)N(C)C[C@@H]2Oc3c(NC(=O)Nc4cccc5ccccc45)cccc3C(=O)N([C@@H](C)CO)C[C@H]2C)cc1F`, for which the compound was classed as inactive.

In the case of `Cc1ccc(S(=O)(=O)N(C)C[C@@H]2Oc3c(NC(=O)Nc4ccc(F)cc4)cccc3C(=O)N([C@H](C)CO)C[C@H]2C)cc1`, the result was inactive.

`COc1ccc(S(=O)(=O)N(C)C[C@H]2Oc3c(NC(=O)Nc4cccc5ccccc45)cccc3C(=O)N([C@@H](C)CO)C[C@@H]2C)cc1`: the outcome was inactive.

Take `C[C@@H]1CN([C@@H](C)CO)C(=O)c2cccc(NS(=O)(=O)c3ccccc3)c2O[C@H]1CN(C)Cc1ccc(C(F)(F)F)cc1`: the compound was called inactive.

For the compound `COc1ccc(S(=O)(=O)N(C)C[C@@H]2Oc3c(NC(=O)Nc4cccc5ccccc45)cccc3C(=O)N([C@H](C)CO)C[C@@H]2C)cc1`, the call was inactive.

In the case of `Cc1ccc(S(=O)(=O)N(C)C[C@@H]2Oc3c(NC(=O)Nc4ccccc4)cccc3C(=O)N([C@@H](C)CO)C[C@H]2C)cc1`, the outcome was inactive.

For the compound `C[C@@H]1CN([C@@H](C)CO)C(=O)c2cccc(NC(=O)Nc3cccc4ccccc34)c2O[C@H]1CN(C)C(=O)Nc1ccc(F)cc1`, the compound was called inactive.

On to `CNC[C@@H]1Oc2c(NC(=O)Nc3cccc4ccccc34)cccc2C(=O)N([C@@H](C)CO)C[C@H]1C`, for which the result was inactive.

In the case of `C[C@@H]1CN([C@@H](C)CO)C(=O)c2cccc(NC(=O)Nc3ccc(F)cc3)c2O[C@H]1CN(C)S(=O)(=O)c1ccc(F)cc1`, the call was inactive.

For the compound `COc1ccc(S(=O)(=O)N(C)C[C@@H]2Oc3c(NC(=O)Nc4ccc(F)cc4)cccc3C(=O)N([C@H](C)CO)C[C@H]2C)cc1`, the compound was called inactive.

Consider `C[C@@H]1CN([C@@H](C)CO)C(=O)c2cccc(NC(=O)Nc3ccccc3)c2O[C@H]1CN(C)S(=O)(=O)c1ccc(F)cc1`, for which the compound was classed as inactive.

Turning to `COc1cccc(S(=O)(=O)N(C)C[C@@H]2Oc3c(NC(=O)Nc4cccc5ccccc45)cccc3C(=O)N([C@@H](C)CO)C[C@H]2C)c1`, the call was inactive.

For `COc1ccc(NC(=O)Nc2cccc3c2O[C@@H](CN(C)S(=O)(=O)c2ccc(OC)cc2)[C@H](C)CN([C@@H](C)CO)C3=O)cc1`, the call was inactive.
